Measured values taken from the supplement of paper PMC7595190.

Tested on: MV4-11
Experiment: CellTox Green cytotoxicity fluorescence relative to DMSO vehicle (fold of vehicle RFU); higher = more cell death (loss of membrane integrity), active = 2 or more
Procedure: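 Paediatric AML cell lines (MV4-11, CMK, Kasumi-1; 4x10^4 cells/well, 96-well) treated with single compounds from the Selleckchem apoptosis library at 0.01, 0.1 and 1 µM. Cytotoxicity was read with CellTox Green (RFU, Ex 485/Em 520) at 24, 48 and 72 h and normalised to the 0.1% DMSO vehicle. Normalised RFU >= 2 was taken as a successful, cell-killing treatment.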

Measured: CellTox Green cytotoxicity fluorescence

CCOC(=O)c1[nH]c2cc(Cl)ccc2c1C(C(=O)NC(C)(C)C)N(C=O)Cc1ccc(Cl)cc1 (stereo unspecified)
inactive: 0.01 µM, 24 h 0.983 | 0.01 µM, 48 h 0.965 | 0.01 µM, 72 h 0.957 | 0.1 µM, 24 h 0.989 | 0.1 µM, 48 h 0.983 | 0.1 µM, 72 h 0.985 | 1 µM, 24 h 0.954 | 1 µM, 48 h 0.993 | 1 µM, 72 h 1.02

CC(=O)O/N=C1/C(c2c(O)[nH]c3cc(Br)ccc23)=Nc2ccccc21 [BIO-acetoxime]
inactive: 0.01 µM, 24 h 1.7 | 0.01 µM, 48 h 1.57 | 0.01 µM, 72 h 1.56 | 0.1 µM, 24 h 1.03 | 0.1 µM, 48 h 1.11 | 0.1 µM, 72 h 1.17 | 1 µM, 24 h 1.02 | 1 µM, 48 h 1.2 | 1 µM, 72 h 1.36

O=C(COc1ccc(Cl)cc1)NC1CCC(NC(=O)COc2ccc(Cl)cc2)CC1 (stereo unspecified)
inactive: 0.01 µM, 24 h 0.993 | 0.01 µM, 48 h 0.994 | 0.01 µM, 72 h 0.983 | 0.1 µM, 24 h 1.01 | 0.1 µM, 48 h 1.02 | 0.1 µM, 72 h 1.01 | 1 µM, 24 h 0.994 | 1 µM, 48 h 1.01 | 1 µM, 72 h 0.992

Cc1c(C(=O)Nc2ccc(Oc3ccnc4[nH]cc(-c5ccccc5)c34)c(F)c2)c(=O)n(-c2ccc(F)cc2)n1C
inactive: 0.01 µM, 24 h 1.01 | 0.01 µM, 48 h 1.03 | 0.01 µM, 72 h 1.06 | 0.1 µM, 24 h 1.05 | 0.1 µM, 48 h 1.23 | 0.1 µM, 72 h 1.41 | 1 µM, 24 h 1.03 | 1 µM, 48 h 1.24 | 1 µM, 72 h 1.49
